High-throughput results: PubChem, several laboratories
The sample as a whole holds a higher share of hits than the screen did.
GIRK2 activator = Activators of human GIRK2-containing channels | HEK293 GIRK2/NPY4 cells, thallium flux fluorescence | activation (% efficacy), % for hits at 75 µM | 34,000 tested, under 10 active | AID 1259324;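 active = primary screen hit, no activity in plain HEK293 cells, and in GIRK2-only cells above 5% efficacy rising with concentration; inactive = the rest, including fluorescent compounds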;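 also: efficacy is normalized control-subtracted fluorescence 15 s after thallium addition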
AMPAR-TARP mod = modulators of AMPA receptor GluA2-stargazin complexes | 40,000 compounds, 3.5% hits | calls only at 30 µM | HEK293 GluA2+stargazin, membrane potential dye (FDSS), glutamate EC50; hits were called plate by plate, in both directions | O88602+P19491;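 active = any of four per-well response measures lying three or more SD from its plate-wide compound average, in either direction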
Starred values were filed as active, the others as inactive; i = inactive; nt = no result given; + = active, no number; ! = repeats disagree.

SMILES | GIRK2 activator | AMPAR-TARP mod
COc1ccc(C(=O)Nc2ccc(N3CCCC3=O)cc2)cc1 | i | +
CC(=O)N1CCN(c2ccnc3c2c(=O)n(CC(=O)Nc2cc(C)cc(C)c2)c(=O)n3C)CC1 | nt | i
CCN(CC)C(=O)Oc1ccc2c(=O)c(-c3ccc(OC)c(OC)c3)c(C)oc2c1 | i | +
COc1cc(OC)cc(C(=O)NCC(c2cccc3ccccc23)N(C)C)c1 (stereo not drawn) | nt | i
NC(=O)c1oc2ccccc2c1NC(=O)C(=O)NCCc1ccc(S(N)(=O)=O)cc1 | i | i
O=c1c2c3c(sc2ncn1/N=C/c1cccnc1)CCC3 | nt | +
O=C(NCC(O)(c1cccs1)C1CC1)C1(c2ccc(Cl)cc2)CCCC1 (stereo not drawn) | i | i
COc1ccc(NS(=O)(=O)c2ccc3c(c2)CCCC3)cc1N1CCCCC1=O | i | i
COc1ccc(NC(=O)CSc2nc3ccccc3nc2N2CCOCC2)cc1 | i | i
Cc1ccc(S(=O)(=O)c2cnc(SCC(=O)Nc3ccc(Br)cc3)[nH]c2=O)cc1 | i | i
Cc1c(C)n2c3c(=O)n(C)c(=O)n(C)c3nc2n1CCCN1CCOCC1 | i | +
COc1ccc(-c2ccc3c(N)c(-c4ccc(C#N)cc4)sc3n2)cc1 | i | +
Cc1cc(C)c(S(=O)(=O)N(C)c2ccc(Cl)cc2)cc1N(C)S(=O)(=O)c1ccccc1 | nt | +
O=C(NCCn1nc(-c2cccs2)ccc1=O)NCc1ccccc1 | i | i
O=C1CC(c2nc3ccccc3n2Cc2c(F)cccc2Cl)CN1Cc1ccccc1 (stereo not drawn) | nt | +
CN(c1ccsc1C(=O)Nc1ccc(F)c(F)c1)S(=O)(=O)c1ccccc1 | i | i
O=C(Cc1ccc(NS(=O)(=O)C2CCCCC2)cc1)NCc1cccs1 | i | i
O=C(CCN1C(=O)c2ccccc2S1(=O)=O)N1CCN(C(=O)c2ccco2)CC1 | i | i
Cc1ccc(C(=O)Nc2ccc(Nc3nc(C)cc(N4CCCCC4)n3)cc2)cc1 | nt | +
COc1ccccc1CNC(=O)C(=O)NCC(C)(O)C1CC1 (stereo not drawn) | i | i
CN1CC(c2nc3ccccc3n2CCCc2ccccc2)CC1=O (stereo not drawn) | nt | i
COc1ccc(-n2nnnc2SC(C)C(=O)Nc2ccc(C(=O)O)cc2)cc1 (stereo not drawn) | nt | +
CCOc1ccc(S(=O)(=O)N2CCN(C(C)=O)CC2)c2ccccc12 | i | i
O=C(NCCN1CCOC(c2ccccc2)C1)c1cccc(C(F)(F)F)c1 (stereo not drawn) | i | i
O=C(CSc1nc(=O)n(Cc2ccco2)c2c1CCC2)NC1CCCCC1 | i | i
SMILES | GIRK2 activator | AMPAR-TARP mod
CCCNC(=O)c1nnn(-c2ccccc2OCC)c1C | i | i
Cn1c(=O)c2c(nc3n(CCN4CCOCC4)c(-c4ccccc4)cn23)n(C)c1=O | nt | +
O=C(c1ccco1)N1CCC(Cn2cccn2)CC1 | i | i
Cn1ccc(C(=O)Nc2nc(C(C)(C)C)cs2)n1 | i | i
CSc1ccccc1C(=O)NCc1n[nH]c(=O)c2ccccc12 | i | i
COc1cc(-c2c(NC(=O)c3ccco3)sc3ccccc3c2=O)cc(OC)c1OC | i | +
CC(=O)c1sc(=Nc2ccccc2Cl)n(CCCN2CCOCC2)c1C | i | +
COc1ccc(C(=O)NCCOc2cc(C)cc(C)c2)c(OC)c1 | i | +
O=S(=O)(NCCOc1ccc(-c2ccc(F)cc2)nn1)c1ccc(Br)cc1 | i | +
CCN(CC)CCNC(=O)Nc1c[nH]c2ccccc12 | i | i
CC(C(=O)Nc1ccc(F)c(F)c1F)N1C(=O)c2ccccc2S1(=O)=O (stereo not drawn) | nt | i
COCc1nc2ccccc2n1CC(O)COc1ccc(C(C)C)cc1 (stereo not drawn) | i | +
Cc1cc(NC(=O)c2csc3c2CCC(C)C3)no1 (stereo not drawn) | nt | i
O=C(CS(=O)(=O)Cc1ccccc1)Nc1nc(-c2cc([N+](=O)[O-])cs2)cs1 | i | i
O=C(CSc1cc(N2CCN(c3ccccc3F)CC2)ncn1)NCc1ccco1 | i | i
COCCN1CCC(CNC(=O)c2ccc(OC)cc2)CC1 | i | nt
Cn1c(=O)[nH]c(=O)c2c1nc(N1CCN(CC(N)=O)CC1)n2Cc1ccccc1 | nt | +
O=C(NCC(O)c1ccsc1)c1cc2ccccc2oc1=O (stereo not drawn) | i | i
COc1ccccc1CCNC(=O)C(=O)Nc1ccc(C(N)=O)cc1 | i | i
CSc1ccccc1C(=O)N(CCc1ccccc1)Cc1ccccn1 | i | i
CSc1nn(CC(=O)Nc2ccc3c(c2)OCO3)c(N)c1S(C)(=O)=O | i | i
CC(=O)N1CCc2c(sc3nc(SCc4ccc([N+](=O)[O-])cc4)n(Cc4ccco4)c(=O)c23)C1 | nt | i
CSc1ccccc1C(=O)N(CCc1cccs1)Cc1cccnc1 | i | nt
CC(C)c1ccc(NC(=O)c2ccc(=O)[nH]n2)cc1 | i | i
CN1CCN(NC(=O)C(=O)Nc2ccc3c(c2)OCCO3)CC1 | nt | +
SMILES | GIRK2 activator | AMPAR-TARP mod
CCn1nccc1C(=O)N=c1sc2cc(F)ccc2n1CCOC | i | nt
COc1ccc(/C(O)=C2\C(=O)C(=O)N(CCCN(C)C)C2c2ccccn2)cc1 (stereo not drawn) | nt | i
CCOc1ccc(-n2nnnc2SC(C)C(=O)Nc2ccccc2F)cc1 (stereo not drawn) | nt | +
Nc1sc(SCC(=O)NCc2ccc(F)cc2)nc1-c1ccccc1 | i | +
Cc1cc(C(=O)Nc2cccc3c2C(=O)NC3=O)on1 | i | +
CCN1CCN(c2nc3c(c(=O)[nH]c(=O)n3C)n2CC(O)COc2ccc(Cl)cc2)CC1 (stereo not drawn) | nt | +
CCOCCN1N=C(c2ccc(F)cc2)Cn2c1nc1c2c(=O)n(C)c(=O)n1C | nt | i
O=C(Nc1c2c(nn1-c1ccc(Cl)cc1)CSC2)C(=O)N1CCOCC1 | i | i
O=S(=O)(c1ccccc1)N1CCN(c2ccc(Nc3ccncc3)nn2)CC1 | i | i
CN1CCN(n2c3c(c(SCC(=O)Nc4cccc5ccccc45)nc2=O)CCC3)CC1 | i | i
CCOC(=O)CCC(=O)Nc1cccc(-c2cnc3n2CCC3)c1 | i | +
Cn1ccc(C(=O)N(Cc2cccnc2)c2nc3ccc(F)cc3s2)n1 | i | i
COc1ccc(S(=O)(=O)NCCn2nc(-c3ccccc3)ccc2=O)cc1OC | nt | i
CC(Oc1ccccc1)C(=O)Nc1cccc(-c2cnc3n2CCC3)c1 (stereo not drawn) | i | i
O=C(CSc1ncc(-c2ccc(F)cc2)o1)NCc1ccc2c(c1)OCO2 | i | nt
O=C(Cc1cccs1)N1CCN(c2ccc(-c3ccccn3)nn2)CC1 | i | +
Cc1n[nH]c(C)c1S(=O)(=O)N1CCN(c2ccc(-c3ccccn3)nn2)CC1 | i | +
O=C(/C=C/c1ccccc1Cl)Nc1nnc(Cc2cccs2)o1 | i | i
COc1cccc(-c2nc3ccccc3n2CC(=O)OC(C)C)c1 | i | i
CCCS(=O)(=O)N1CCN(c2ccc3nnc(C4CC4)n3n2)CC1 | i | i
Cc1cc(C)cc(NC(=O)N2CCC3(CC2)NC(=O)N(Cc2ccc(Cl)cc2)C3=O)c1 | i | i
COCCNC(=O)C(=O)NCc1ccco1 | i | i
